# PubChem BioAssay (Tox21)
# Where “and” joins values, the source holds several entries; their conditions need not be identical. Identical values can stand only once. Results filed as inconclusive are left out. Where a structure was tested more than once in an assay, its records may differ in their call. Calls of active or inactive are those of the source. Calls follow the shape of the full dose curve.
# Experiment: qHTS assay to identify small molecule antagonists of the estrogen receptor alpha (ER-alpha) signaling pathway using the BG1 cell line (AID 743080);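 also: BG1 cells stimulated with 17beta-estradiol alongside compound; nearly all actives have a fitted effect of over 25% in size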
# Conditions: BG1Luc4E2 ERE-luciferase antagonist mode, luminescence; series mostly up to 70.3 µM; activity change, negative = inhibition: at the top concentration
# Text: National Center for Advancing Translational Sciences [NCATS]
# NIH Chemical Genomics Center [NCGC]
# U.S. Environmental Protection Agency [EPA]
# National Institutes of Environmental Health Sciences [NIEHS]
# National Toxicology Program [NTP]
# U.S. Food and Drug Administration [FDA]
# Estrogen receptor (ER), a nuclear hormone receptor, plays an important role in development, metabolic homeostasis and reproduction. Endocrine disrupting chemicals (EDCs) and their interactions with steroid hormone receptors like ER causes disruption of normal endocrine function. Therefore, it is important to understand the effect of environmental chemicals on the ER signaling pathway. To identify ER antagonists, BG1-Luc-4E2 cell line (provided by Dr. Michael Denison from University of California) has been used to screen the Tox21 10K compound library. BG1Luc4E2 cell line endogenously expresses full-length ER-alpha and is stably transfected with a plasmid containing four estrogen responsive elements (ERE) upstream of a luciferase reporter gene.
# Tox21 Assay Protocol Summary:
# BG1-Luc-4E2 cells were cultured in phenol red free assay medium containing 10% charcoal stripped FBS for 5 days before the assay was performed. The cells were dispensed at 4,000 cells/4 uL of assay medium per well into white wall/solid-bottom 1536-well plates using a Multidrop Combi (ThermoFisher Scientific, Waltham, MA) dispenser. The assay plates were incubated at a 37C and 5% CO2 for 24 h, and then 23 nL of compounds dissolved in DMSO, positive controls or DMSO only was transferred to the assay plate using a Pintool station (Kalypsys, San Diego, CA), followed by addition of 1 uL of 17beta-estradiol in assay medium using a Flying Reagent Dispenser (Aurora Discovery, San Diego, CA). After the plates were incubated at 37 C and 5% CO2 for 21.5 h, 1 uL of CellTiter-Fluor reagent (Promega, Madison, WI) of measuring cytotoxicity was added using Flying Reagent Dispenser (FRD) to each well. The assay plates were incubated at 37 C and 5% CO2 for additional 30 min and the fluorescence intensity was quantified by a ViewLux plate reader (PerkinElmer, Shelton, CT). For measuring luciferase reporter gene activity, 4 uL of ONE-Glo reagent (Promega) was added to each plate using an FRD and luminescence was quantified by a ViewLux plate reader after 30 min incubation at room temperature.
# % is scaled to controls: 0 for no effect and ±100 for the full control effect; potency is read from the fitted curve at half-maximal effect.
Compound,Potency,"activity change, negative = inhibition"
CC[C@]1(O)C[C@@H]2CN(CCc3c([nH]c4ccccc34)[C@@](C(=O)OC)(c3cc4c(cc3OC)N(C)[C@H]3[C@@](O)(C(=O)OC)[C@H](OC(C)=O)[C@]5(CC)C=CCN6CC[C@]43[C@@H]65)C2)C1,3.35 µM (active),–
O=C(O)CP(=O)(O)O,–,1.58% (inactive)
CC(C)CCCCCCc1ccc(O)cc1,inactive and 43.3 µM (active),–
CC1COC(=O)O1 (stereo not given),inactive,–
CC(C)CCOCc1ccccc1,–,-0.129% (inactive)
O=C1NCC2(CCN(CCc3ccccc3)CC2)O1,–,2.73% (inactive)
C1COC(NC(C2CC2)C2CC2)=N1,–,3.32% (inactive)
Oc1ccc(Cl)cc1Cc1cc(Cl)ccc1O,33.5 µM (active),–
CCCCN(CCO)CCCC,–,-11.7% [at 95 µM] (inactive)
CCCCOCCOC(=O)c1ccccc1C(=O)OCCOCCCC,inactive,–
Cc1scc2c1N(C(=O)CN1CCN(C)CC1)c1ccccc1NC2=O,–,-7.99% (inactive)
NCCO,inactive,–
CCN(CC)C(=O)Nc1ccc(OCC(O)CNC(C)(C)C)c(C(C)=O)c1 (stereo not given),–,0.6% (inactive)
CCCCC/C=C/CC1CC(=O)OC1=O (stereo not given),–,-6.83% (inactive)
c1ccc2cc3c(ccc4ccccc43)cc2c1,inactive,–
COc1nc(C)nc(Cl)c1NC1=NCCN1,–,-2.58% [at 32.5 µM] (inactive)
Cc1cc(OCCOCC[N+](C)(C)Cc2ccccc2)ccc1C(C)(C)CC(C)(C)C,26.6 µM (active),–
Nc1nc2ccccc2[nH]1,inactive,–
C=C(C)C(=O)O,inactive,–
Cc1cccc([N+](=O)[O-])c1C(=O)O,–,16.6% (inactive)

Compound,Potency,"activity change, negative = inhibition"
NC(N)=Nc1nc(CSCC/C(N)=N/S(N)(=O)=O)cs1,–,9.09% (inactive)
CC[C@@H](N)CO,–,1.18% [at 95 µM] (inactive)
c1ccc2c(c1)-c1cccc3c1c-2cc1ccccc13,inactive,–
CCC[C@H](N[C@@H](C)C(=O)N1[C@H](C(=O)O)C[C@@H]2CCCC[C@@H]21)C(=O)OCC,–,12.8% (inactive)
[Cl][In]([Cl])[Cl],inactive,–
O=C1OC2(c3ccc(O)cc3Oc3cc(O)ccc32)c2ccccc21,inactive,–
c1ccc2c(c1)CCCC2C1=NCCN1 (stereo not given),–,-0.722% (inactive)
CCOc1ccccc1C(N)=O,inactive,–
CC(=O)CC(=O)Nc1ccc2[nH]c(=O)[nH]c2c1,–,10.3% (inactive)
CCn1cc(C(=O)O)c(=O)c2cc(F)c(N3CCNC(C)C3)c(F)c21 (stereo not given),inactive,–
Oc1c(Cl)cc(Cl)cc1Sc1cc(Cl)cc(Cl)c1O,26.6 µM (active) and 48.6 µM (active),–
CN1C(=O)c2ccc([N+](=O)[O-])cc2C1=O,–,0.0315% (inactive)
CCCCC(CC)COC(=O)CC(C(=O)OCC(CC)CCCC)S(=O)(=O)O (stereo not given),inactive,–
c1cnc2cc3c(cc2n1)C1CNCC3C1,–,-1.23% [at 95 µM] (inactive)
Cc1cc(C2(c3cc(C)c(O)cc3C)OS(=O)(=O)c3ccccc32)c(C)cc1O,–,-13.2% (inactive)
CC1=CC(=O)c2ccccc2C1=O,29.8 µM (active),–
COc1ccc(Cc2cnc(N)nc2N)cc1OC,–,20.3% (inactive)
Cc1ccc(-c2cc(C(F)(F)F)nn2-c2ccc(S(N)(=O)=O)cc2)cc1,–,25.8% (inactive)
CC(C)(C)c1cc(C(C)(C)C)c(O)c(C(C)(C)C)c1,–,-11.8% (inactive)
CC(C)(C)c1ccc(O)c(C(C)(C)C)c1,48.6 µM (active),–
